PubChem BioAssay (NCI)
This is part of a sample that, as a whole, favours compounds with a hit. Of some 83,000 tested, about 20% had one in any assay.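 Activity criterion: percent growth below 10, measured after cells in 96-well plates were exposed to a single compound concentration for 48 hours.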 Unmarked numbers belong to inactive results. Active and inactive are the calls of the source.

Each molecule was assayed on DU-145 prostate (assay: NCI-60 one-dose screen, 48 h (100 = growth as untreated, 0 = no growth, -100 = all killed)). Details: 10 µM.
For `Cc1c(O)cnc2nn(-c3ccccc3)c(=N)n12`, the growth was 110%.
`CC[N+](C)(CC)CCO` gave a growth of 112%.
In the case of `CCOC(=O)C/C(C)=N\O`, the growth is reported as 107%.
Molecule `COc1cc(CCN=Cc2ccccc2O)c([N+](=O)[O-])cc1OC` has a growth of 113%.
Work on `O=[N+]([O-])c1ccc(CO)cc1` yielded a growth of 115%.
Work on `O=C(Nc1ccccc1C(=O)NCC1CC1)c1cccs1` yielded a growth of 118%.
With `COc1cc(CN)ccc1O` the growth was 91.2%.
`N#CC(=Nc1cccc(F)c1)C1=C(O)c2ccccc2C1=O` showed a growth of 105%.
For `CC(=O)OCC1OC(OC2=C(CC=C(C)C)C(=O)c3ccccc3C2=O)C(OC(C)=O)C(OC(C)=O)C1OC(C)=O` (stereo not drawn), the growth was 57.1%.
Work on `O=[N+]([O-])c1ccccc1S(=O)c1ccccc1[N+](=O)[O-]` yielded a growth of 106%.
Work on `CC(=O)OCC1CCCO1` (stereo not drawn) yielded a growth of 109%.
Work on `CC(C(=O)O)(C1CCCCC1)C1(O)CCCCC1` (stereo not drawn) yielded a growth of 108%.
For `COc1cc(/C=C/C(=O)c2ccccc2)cc(OC)c1OC`, the growth was 62.5%.
With `O=C1OC(c2ccc(F)cc2)CC1CN1CCOCC1` (stereo not drawn) the growth was 106%.
`OC1OC(COC(c2ccccc2)(c2ccccc2)c2ccccc2)C(O)C(O)C1O` (stereo not drawn) showed a growth of 107%.
`O=C(NCCNC(=O)c1ccc(Cl)cc1Cl)c1ccc(Cl)cc1Cl` gave a growth of 114%.
For `CC(C)(N)COS(=O)(=O)O`, the growth was 111%.
`C=CCCCCCCCCCOC(C)=O` was tested, and the growth was 102%.
`O=C(NCc1ccco1)Nc1c(Cl)cc(Cl)cc1Cl` was tested, and the growth was 113%.
`CCOC(=O)C1=C(Nc2ccc(Br)cc2)C(=O)N(CC)C1` showed a growth of 107%.
With `CN(C)c1ccc(C(c2ccc(O)cc2)c2ccc(N(C)C)cc2)cc1` the growth was 101%.
In the case of `S=C1NCc2cncnc2N1`, the growth is reported as 112%.
`C/C(=N\NC(=O)c1ccccc1N)c1ccccc1O` was tested, and the growth was 45.6%.
`CC(C)(C)n1nc(C2CC2)c(Br)c1NC(=O)c1ccccc1F` was tested, and the growth was 121%.
For `O=C(O)CCC(NC(=O)OCc1ccccc1)C(=O)O` (stereo not drawn), the growth was 98.7%.
`Nc1ccccc1SC(CC(=O)c1ccccc1)c1c(Cl)cccc1Cl` (stereo not drawn) showed a growth of 23.9%.
`O=C(O)CSCSCC(=O)O` was tested, and the growth was 111%.
With `NC(CSC(c1ccccc1)(c1ccccc1)c1ccccc1)C(=O)O` (stereo not drawn) the growth was 29.9%.
Work on `CCCCC1C(=O)N(c2ccccc2)N(c2ccccc2)C1=O` yielded a growth of 113%.
Molecule `CCCC[P+](c1ccccc1)(c1ccccc1)c1ccccc1` has a growth of 62.5%.
With `CC(CN1CCCCC1)NC(=O)c1scnc1-c1ccccc1` (stereo not drawn) the growth was 116%.
Work on `COc1ccc(C(=O)C(Br)C(Br)C(=O)O)cc1` (stereo not drawn) yielded a growth of 111%.
With `CCOC(=O)c1coc(C(=O)OCC)c1C(=O)OCC` the growth was 116%.
Molecule `O=C(OCC(O)C1OC(c2ccccc2)OC(COC(=O)c2ccccc2)C1O)c1ccccc1` (stereo not drawn) has a growth of 118%.
In the case of `COc1ccc(/C(C#N)=C2C=C/C(=N/O)c3ccccc3\2)cc1`, the growth is reported as 10.1%.
Work on `Nc1ccc(N)c([N+](=O)[O-])c1` yielded a growth of 104%.
For `Cc1ccccc1C1N=C2Oc3ccccc3C=C2C(=O)N1` (stereo not drawn), the growth was 20.4%.
In the case of `O=C(Nc1ccccc1)OCCc1ccccc1`, the growth is reported as 108%.
With `Cc1cc(/C=C/c2ccc3cc(N(C)C)ccc3[n+]2C)c(C)n1-c1ccccc1` the growth was -39.2% (active).

The molecules below were run on K-562 leukemia in the same assay as above. Details: 10 µM.
Molecule `Cc1c(O)cnc2nn(-c3ccccc3)c(=N)n12` has a growth of 101%.
`CC[N+](C)(CC)CCO` showed a growth of 99.6%.
For `CCOC(=O)C/C(C)=N\O`, the growth was 94.4%.
Work on `COc1cc(CCN=Cc2ccccc2O)c([N+](=O)[O-])cc1OC` yielded a growth of 94.9%.
Work on `O=[N+]([O-])c1ccc(CO)cc1` yielded a growth of 93.7%.
In the case of `O=C(Nc1ccccc1C(=O)NCC1CC1)c1cccs1`, the growth is reported as 103%.
For `COc1cc(CN)ccc1O`, the growth was 71.7%.
`N#CC(=Nc1cccc(F)c1)C1=C(O)c2ccccc2C1=O` gave a growth of 84.4%.
For `CC(=O)OCC1OC(OC2=C(CC=C(C)C)C(=O)c3ccccc3C2=O)C(OC(C)=O)C(OC(C)=O)C1OC(C)=O` (stereo not drawn), the growth was -47.4% (active).
With `O=[N+]([O-])c1ccccc1S(=O)c1ccccc1[N+](=O)[O-]` the growth was 47.9%.
In the case of `CC(=O)OCC1CCCO1` (stereo not drawn), the growth is reported as 94.5%.
Molecule `CC(C(=O)O)(C1CCCCC1)C1(O)CCCCC1` (stereo not drawn) has a growth of 102%.
`COc1cc(/C=C/C(=O)c2ccccc2)cc(OC)c1OC` showed a growth of 11.4%.
Work on `O=C1OC(c2ccc(F)cc2)CC1CN1CCOCC1` (stereo not drawn) yielded a growth of 113%.
Molecule `OC1OC(COC(c2ccccc2)(c2ccccc2)c2ccccc2)C(O)C(O)C1O` (stereo not drawn) has a growth of 95.4%.
Molecule `O=C(NCCNC(=O)c1ccc(Cl)cc1Cl)c1ccc(Cl)cc1Cl` has a growth of 107%.
Molecule `CC(C)(N)COS(=O)(=O)O` has a growth of 104%.
`C=CCCCCCCCCCOC(C)=O` was tested, and the growth was 93.6%.
In the case of `O=C(NCc1ccco1)Nc1c(Cl)cc(Cl)cc1Cl`, the growth is reported as 106%.
With `CCOC(=O)C1=C(Nc2ccc(Br)cc2)C(=O)N(CC)C1` the growth was 106%.
For `CN(C)c1ccc(C(c2ccc(O)cc2)c2ccc(N(C)C)cc2)cc1`, the growth was 49.9%.
Work on `S=C1NCc2cncnc2N1` yielded a growth of 93%.
`C/C(=N\NC(=O)c1ccccc1N)c1ccccc1O` gave a growth of 34%.
With `CC(C)(C)n1nc(C2CC2)c(Br)c1NC(=O)c1ccccc1F` the growth was 91.6%.
Work on `O=C(O)CCC(NC(=O)OCc1ccccc1)C(=O)O` (stereo not drawn) yielded a growth of 96.6%.
For `Nc1ccccc1SC(CC(=O)c1ccccc1)c1c(Cl)cccc1Cl` (stereo not drawn), the growth was 12.4%.
With `O=C(O)CSCSCC(=O)O` the growth was 97.8%.
`NC(CSC(c1ccccc1)(c1ccccc1)c1ccccc1)C(=O)O` (stereo not drawn) gave a growth of 14.5%.
Molecule `CCCCC1C(=O)N(c2ccccc2)N(c2ccccc2)C1=O` has a growth of 99.1%.
In the case of `CCCC[P+](c1ccccc1)(c1ccccc1)c1ccccc1`, the growth is reported as 24.4%.
`CC(CN1CCCCC1)NC(=O)c1scnc1-c1ccccc1` (stereo not drawn) was tested, and the growth was 113%.
With `COc1ccc(C(=O)C(Br)C(Br)C(=O)O)cc1` (stereo not drawn) the growth was 109%.
In the case of `CCOC(=O)c1coc(C(=O)OCC)c1C(=O)OCC`, the growth is reported as 112%.
`O=C(OCC(O)C1OC(c2ccccc2)OC(COC(=O)c2ccccc2)C1O)c1ccccc1` (stereo not drawn) gave a growth of 101%.
For `COc1ccc(/C(C#N)=C2C=C/C(=N/O)c3ccccc3\2)cc1`, the growth was 13.2%.
In the case of `Nc1ccc(N)c([N+](=O)[O-])c1`, the growth is reported as 98.7%.
Molecule `Cc1ccccc1C1N=C2Oc3ccccc3C=C2C(=O)N1` (stereo not drawn) has a growth of 24.2%.
`O=C(Nc1ccccc1)OCCc1ccccc1` gave a growth of 114%.
With `Cc1cc(/C=C/c2ccc3cc(N(C)C)ccc3[n+]2C)c(C)n1-c1ccccc1` the growth was 0.995% (active).
